Experimental data: PubChem BioAssay
Active and inactive are the calls of the source. Unless noted, how the calls were made is not given here.

Columns and labels:
[1] = compound effects on lung adenocarcinoma cell viability – A549, calcein-AM fluorescence, 48 h, basal, profiling panel (AID 1162); details: higher = more signal; further: test concentration not given here
[2] = compound effects on differentiated 3T3-L1 adipocyte viability – cell-based, 3T3-L1 adipocytes, calcein-AM fluorescence, 48 h, basal, profiling panel (AID 1163); details: 3T3-L1 adipocytes viability, higher = more signal; further: test concentration not given here
[3] = compound effects on hepatocellular carcinoma cell viability – HepG2, calcein-AM fluorescence, 48 h, basal, profiling panel (AID 1164); details: higher = more signal; further: test concentration not given here
[4] = compound effects on multiple myeloma cell viability – MM1S, calcein-AM fluorescence, 48 h, basal, profiling panel (AID 1165); details: higher = more signal;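 further: viability of MM1S multiple myeloma cells under basal unstimulated conditions; test concentration not given here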
[5] = calcein-AM signal in unstimulated myeloma cells – cell-based, calcein-AM fluorescence, 48 h, PK04 Diversity Set, profiling panel (AID 1166); details: RPMI8226 myeloma viability, higher = more signal;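 further: cells grown under basal conditions without added stimulus; test concentration not given here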
[6] = JC-1 mitochondrial signal, unstimulated HepG2 cells – cell-based, JC-1 fluorescence, 24 h, 100 nL compound, profiling panel (AID 1167); details: HepG2 mitochondrial potential, higher = more signal; further: test concentration not given here
[7] = JC-1 mitochondrial signal, unstimulated adipocytes – cell-based, JC-1 fluorescence, 3T3-L1 adipocytes, 24 h, 100 nL compound, profiling panel (AID 1168); details: JC-1 mitochondrial fluorescence, higher = more signal, called active from +8 up or from −8 down; further: test concentration not given here
[8] = JC-1 mitochondrial signal, unstimulated myeloma cells – cell-based, JC-1 fluorescence, RPMI8226, 24 h, 100 nL compound, profiling panel (AID 1169); details: JC-1 mitochondrial potential fluorescence, higher = more signal; further: test concentration not given here
[9] = JC-1 mitochondrial signal, unstimulated MM1S myeloma – cell-based, JC-1 fluorescence, 24 h, 100 nL compound, profiling panel (AID 1170); details: MM1S mitochondrial potential, higher = more signal; further: test concentration not given here
[10] = resazurin metabolic signal in A549 cells – cell-based, resazurin fluorescence, 24 h, PK04 Diversity Set, profiling panel (AID 1171); details: A549 viability, higher = more signal, called active from +8 up or from −8 down; further: test concentration not given here
[11] = resazurin metabolic signal in HepG2 cells – cell-based, resazurin fluorescence, 24 h, PK04 Diversity Set, profiling panel (AID 1172); details: HepG2 viability, higher = more signal; further: test concentration not given here
[12] = budding yeast growth changes without added modifier – OD600, strain BY4716, 24 h, basal condition, primary screen (AID 1173); details: S. cerevisiae BY4716 growth, OD600, 24 h; higher = more signal, called active from +8 up or from −8 down
[13] = viability profiling in MM1S myeloma cells – cell-based, resazurin fluorescence, basal, 24 h, PK04 Diversity Set, profiling panel (AID 1174); details: higher = more signal, called active from +8 up or from −8 down; further: test concentration not given here
[14] = target: Dihydroorotate dehydrogenase (quinone), mitochondrial (Plasmodium falciparum (isolate 3D7)) (UniProt Q08210); test: inhibition of P. falciparum DHODH – biochemical, C-terminal His tag, absorbance 600 nm, primary screen (AID 1175); details: PfDHODH enzyme, DCIP absorbance 600 nm; higher = more signal, called active from +8 up or from −8 down;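 further: recombinant parasite enzyme with a five histidine tag at its C terminus; test concentration not given here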
Chain of Dihydroorotate dehydrogenase (quinone), mitochondrial (Plasmodium falciparum (isolate 3D7)) (Q08210 whole entry, looked up): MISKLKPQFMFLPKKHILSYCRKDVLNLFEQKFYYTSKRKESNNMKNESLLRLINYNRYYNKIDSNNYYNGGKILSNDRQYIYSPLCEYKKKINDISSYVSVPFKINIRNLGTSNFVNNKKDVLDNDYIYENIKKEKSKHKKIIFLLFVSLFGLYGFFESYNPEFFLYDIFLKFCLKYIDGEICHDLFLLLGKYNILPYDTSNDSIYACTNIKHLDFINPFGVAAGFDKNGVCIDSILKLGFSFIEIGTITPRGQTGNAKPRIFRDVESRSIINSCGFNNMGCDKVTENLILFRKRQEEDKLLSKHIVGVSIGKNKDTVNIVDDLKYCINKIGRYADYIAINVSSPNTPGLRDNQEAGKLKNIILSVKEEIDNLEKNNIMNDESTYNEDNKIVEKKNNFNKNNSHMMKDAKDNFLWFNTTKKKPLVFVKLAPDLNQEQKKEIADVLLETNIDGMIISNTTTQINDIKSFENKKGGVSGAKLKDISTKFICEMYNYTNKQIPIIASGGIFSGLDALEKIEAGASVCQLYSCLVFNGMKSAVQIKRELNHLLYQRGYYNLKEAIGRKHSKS

[15] = inhibition of PAO1 biofilm formation – strain PAO1, LB-PBS medium, absorbance 600 nm, primary screen (AID 1176); further: test concentration not given here; details: P. aeruginosa PAO1 growth/biofilm, A600, 12 h; higher = more signal
[16] = growth modulation of vineyard yeast isolate – strain RM11-1a, OD600, basal, 24 h, primary screen (AID 1177);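 further: cultures grown under basal conditions with no added stressor; test concentration not given here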; details: S. cerevisiae RM11-1a growth, OD600, 24 h; higher = more signal, called active from +8 up or from −8 down
[17] = growth of efflux-deficient E. coli DRC39 – strain DRC39, OD650, 24 h, E. coli filamentation inducers, primary screen (AID 1178);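 further: growth measured as culture turbidity by optical density at 650 nm; test concentration not given here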; details: E. coli DRC39 acrAB, higher = more signal, called active from +8 up or from −8 down
[18] = growth of efflux-deficient E. coli DRC39 – strain DRC39, OD650, 48 h, E. coli filamentation inducers, primary screen (AID 1179);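 further: screen aims at cell division blockers that make cells filament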; details: E. coli DRC39 delta-acrAB growth, higher = more signal, called active from +8 up or from −8 down
[19] = viability profiling in RPMI8226 myeloma cells – cell-based, resazurin fluorescence, basal, 24 h, PK04 Diversity Set, profiling panel (AID 1180); details: higher = more signal;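 further: RPMI8826 multiple myeloma cell line at 5000 cells per well; test concentration not given here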
[20] = target: E3 ubiquitin-protein ligase XIAP (Homo sapiens) (UniProt P98170); test: small molecules binding XIAP protein – biophysical, small-molecule microarray, fluorescence 635 nm, primary screen (AID 1181); details: higher = more signal;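 further: score merges 667 nm emission and signal to noise over triplicate slides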
Chain of E3 ubiquitin-protein ligase XIAP (Homo sapiens) (P98170 whole entry, looked up): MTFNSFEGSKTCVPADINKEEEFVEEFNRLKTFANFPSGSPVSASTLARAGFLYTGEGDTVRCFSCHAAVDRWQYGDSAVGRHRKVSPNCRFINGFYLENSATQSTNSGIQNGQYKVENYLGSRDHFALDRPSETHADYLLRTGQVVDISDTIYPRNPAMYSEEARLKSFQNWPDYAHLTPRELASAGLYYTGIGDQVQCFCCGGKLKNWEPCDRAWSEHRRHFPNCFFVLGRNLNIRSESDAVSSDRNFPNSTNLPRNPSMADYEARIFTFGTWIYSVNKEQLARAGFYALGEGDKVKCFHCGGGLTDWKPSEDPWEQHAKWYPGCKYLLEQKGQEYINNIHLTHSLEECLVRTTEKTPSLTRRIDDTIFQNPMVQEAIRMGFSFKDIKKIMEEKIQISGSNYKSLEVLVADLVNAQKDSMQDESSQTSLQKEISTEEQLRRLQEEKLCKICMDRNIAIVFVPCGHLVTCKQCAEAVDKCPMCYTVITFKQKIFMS

| Structure (SMILES) | z-score [1] | z-score [2] | z-score [3] | z-score [4] | z-score [5] | z-score [6] | z-score [7] | z-score [8] | z-score [9] | z-score [10] | z-score [11] | z-score [12] | z-score [13] | composite z-score [14] | z-score [15] | z-score [16] | z-score [17] | z-score [18] | z-score [19] | composite z-score [20] |
| --- | --- | --- | --- | --- | --- | --- | --- | --- | --- | --- | --- | --- | --- | --- | --- | --- | --- | --- | --- | --- |
| C=CCOC(=O)[C@H]1[C@@H]2C(=O)O[C@@H](c3ccccc3)[C@@H](c3ccccc3)N2[C@@H](c2ccc(OCCOC(=O)[C@@H]3C[C@@H]4C(=O)N[C@@H](Cc5ccccc5)C(=O)N4[C@@H]3c3ccc(O)cc3)cc2)[C@]12C(=O)Nc1ccccc12 | 0.137 | -0.156 | -0.338 | -1.31 | 0.0712 | -1.37 | -0.262 (inactive) | -0.616 | -1.02 | 0.0598 (inactive) | -0.648 | 1.45 (inactive) | -0.292 (inactive) | -0.139 (inactive) | 3.66 (inactive) | 0.818 (inactive) | -0.631 (inactive) | -0.282 (inactive) | -0.309 | 0.144 |
| CC(C)C[C@H]1NC(=O)[C@@]23C(=O)N[C@@H](Cc4ccccc4)C2[C@H](C)[C@@]2(C)O[C@H]2C3/C=C/C/C=C\CNC(=O)[C@@H]2CCCN2C1=O (stereo not given in full) | 0.0246 | -0.0768 | -0.54 | -1.41 | -0.531 | -0.831 | 0.244 (inactive) | 0.868 | -0.391 | -0.659 (inactive) | -0.706 | -1.43 (inactive) | -0.0195 (inactive) | -0.742 (inactive) | 0.352 (inactive) | -0.162 (inactive) | -0.467 (inactive) | -0.0699 (inactive) | 0.476 | 0.155 |
| CCCC[C@@H](O)C1=C(COC)Cn2c(=O)n(-c3ccccc3)c(=O)n2[C@H]1CO | 0.281 | 0.122 | 0.166 | 0.103 | 0.337 | 0.376 | -0.301 (inactive) | -0.197 | 0.794 | -0.783 (inactive) | -0.603 | -1.86 (inactive) | -0.0278 (inactive) | -1.45 (inactive) | -0.131 (inactive) | -2.03 (inactive) | 1.15 (inactive) | 1.06 (inactive) | -0.0456 | -0.189 |
| CC(C)[Si](C#CCCCC#N)(O[C@H](c1ccccc1)c1cn([C@H](C)c2ccccc2)nn1)C(C)C | -1.38 | -0.348 | 0.571 | -0.057 | -2.68 | 6.54 | -0.289 (inactive) | 0.0785 | -0.733 | 1.07 (inactive) | 0.592 | -1.06 (inactive) | 0.181 (inactive) | 0.31 (inactive) | 0.559 (inactive) | -0.802 (inactive) | -0.708 (inactive) | -0.482 (inactive) | 0.409 | 0.172 |
| COCCCNC(=O)[C@@H]1c2ccccc2C(=O)N(C2CCCCC2)[C@H]1c1ccc(CO)cc1 | 1.83 | 1.15 | 1.05 | 0.777 | -0.559 | 2.49 | -0.154 (inactive) | 0.107 | -1.17 | 1.19 (inactive) | 0.559 | -0.32 (inactive) | 0.614 (inactive) | -0.271 (inactive) | 0.745 (inactive) | -0.611 (inactive) | 0.0359 (inactive) | -0.122 (inactive) | 0.505 | -0.0773 |
| CC(C)C[C@@H]1NC(=O)[C@@H]2C[C@H](C(=O)NCCCC[N+](C)(C)C)[C@H](c3ccc(O)cc3)N2C1=O | 0.127 | -0.302 | -0.698 | -0.104 | -0.427 | -0.65 | -0.341 (inactive) | 0.496 | -0.548 | -1.18 (inactive) | -0.965 | 0.166 (inactive) | -0.524 (inactive) | -31.3 (active) | 0.876 (inactive) | 0.0138 (inactive) | 0.382 (inactive) | 0.581 (inactive) | -0.866 | -0.128 |
| O=C1c2ccccc2[C@](Cc2ccccc2I)(C(=O)O)[C@H](c2ccc(CO)cc2)N1Cc1ccccc1 | 1.48 | 0.431 | 1.04 | 0.295 | -1.66 | 0.275 | 0.0449 (inactive) | -0.601 | -0.349 | -1.45 (inactive) | -0.52 | -1.72 (inactive) | -0.427 (inactive) | -5.63 (inactive) | -0.121 (inactive) | -2.09 (inactive) | 0.656 (inactive) | 1.39 (inactive) | -0.831 | 0.147 |
| CCC[C@@H]1[C@@H](Sc2ccccc2)[C@@H](C(=O)O)[C@H](c2ccc(C)cc2)N1S(=O)(=O)c1ccc(C)cc1 | -0.861 | -0.571 | 0.699 | 0.116 | -2.59 | -0.772 | 1.41 (inactive) | -0.134 | -1.64 | -0.856 (inactive) | -0.428 | -1.99 (inactive) | -0.0959 (inactive) | -1.04 (inactive) | 0.257 (inactive) | -0.122 (inactive) | -0.008 (inactive) | 0.329 (inactive) | -0.862 | -0.0062 |
